In PubChem BioAssay AID1778 (Sanford-Burnham Center for Chemical Genomics, 2009):
Several values for one entry are separate records, joined by “and”; a condition that tells them apart may be missing. Equal values may be shown once. In all, about 290,000 compounds went through this assay and about 260 (0.09%) were called active. Cut-off read from the data, not from the text of the source: active = inhibition above about 50%; inactive = the rest. For the sample, actives were picked, then their nearest neighbours and some compounds at random. Results with a measured potency or affinity are listed apart.

Target: Kappa-type opioid receptor (Homo sapiens) (UniProt P41145)
Assay: kappa opioid receptor blockers – cell-based, luminescence, uHTS (AID 1778)
Details: KOR beta-arrestin recruitment, antagonist mode, active compounds read high; at 10 µM unless noted

Chain of Kappa-type opioid receptor (Homo sapiens) (P41145 whole entry, looked up): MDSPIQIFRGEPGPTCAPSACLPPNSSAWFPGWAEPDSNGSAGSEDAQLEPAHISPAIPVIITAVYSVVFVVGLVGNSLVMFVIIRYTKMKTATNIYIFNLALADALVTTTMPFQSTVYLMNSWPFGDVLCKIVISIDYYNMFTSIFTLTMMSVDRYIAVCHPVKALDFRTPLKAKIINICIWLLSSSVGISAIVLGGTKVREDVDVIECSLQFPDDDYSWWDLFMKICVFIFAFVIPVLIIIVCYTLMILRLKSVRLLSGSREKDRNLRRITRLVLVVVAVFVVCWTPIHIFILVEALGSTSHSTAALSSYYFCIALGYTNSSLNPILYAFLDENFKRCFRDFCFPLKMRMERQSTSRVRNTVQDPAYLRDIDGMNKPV

inhibition, active:
Cc1ccc2cccc(NS(=O)(=O)c3ccccc3)c2n1 83.9%

inhibition, inactive:
Cc1ccc(N2CCCn3c2nc2c3c(=O)n(CCN3CCOCC3)c(=O)n2C)cc1 -16.1%
CCOc1cc(/C=N/NC(=O)C(=O)NCCCOC(C)C)cc(Br)c1O 4.9%
COc1ccc(NC(=O)C(Cl)=C(Cl)Cl)cn1 8%
CC(C)Oc1cccc(C(=O)N/N=C/c2ccoc2)c1 -11.1%
COC(=O)c1sccc1S(=O)(=O)Nc1ccc(Cl)cc1 23.4%
COc1ccc(N)c2c1C(=O)c1ccccc1C2=O 20.4%
COc1cc(/C=C/c2ccc3cccc(O)c3n2)cc(OC)c1OC -5.8%
Cc1csc(NC(=O)CCCc2cccs2)n1 1.1%
CCC(=O)OCCNc1cc(SCCC(=O)OC)c2nonc2c1[N+](=O)[O-] 5.5%
Cc1ccc(O)c(CO)n1 0.6%
O=C(NNc1ccccn1)C(c1ccccc1)c1ccccc1 11.4%
CCCCN(Cc1cc2cc(OC)ccc2[nH]c1=O)S(=O)(=O)c1ccc(C)cc1 -44.3% [at 20 µM]
O=C(Cn1c(=O)c2cccn2c2cccnc21)NCCCN1CCN(c2ccc(F)cc2)CC1 -19.4%
COc1cc(C(=O)N/N=C(\C)c2ccccn2)cc(OC)c1OC -6.4%
CC(/C=C\c1cccnc1)=C/C(=O)O -0.4% and 17.9%
O=C(O)c1nnn(-c2cc(C(F)(F)F)cc(C(F)(F)F)c2)c1-c1ccccc1 7.9%
CCOC(=O)Nc1sc2nc(C)cc(C)c2c1-n1cccc1 -25.7%
C/C(=N\NC(=O)c1cc2ccccc2cc1O)c1cccs1 1.2%
CCNC(=O)NC(=O)C(C)OC(=O)CCS(=O)(=O)c1ccc(C)cc1 (stereo unspecified) -30.7%
COc1ccc(C2(NC(C)=O)CCN(C(=O)c3cccs3)CC2)cc1 -9.8%
C[C@H](NC(=O)c1ccccc1)C(=O)Nc1nc(-c2ccccn2)cs1 -31%
O=C(NCc1ccco1)C(=O)c1cn(CC(=O)N2CCCC2)c2ccccc12 -7.4%
Cc1[nH][nH]c(=O)c1C(c1c(C)[nH][nH]c1=O)c1cn(Cc2ccccc2Cl)c2ccccc12 -4%
CCOC(=O)c1cc2c(ccc3ccccc32)oc1=O -26.8% [at 20 µM]
Cc1ccc(Nc2cc(C)nn2-c2nc(C)cc(C)n2)cc1 2%
